# Test results published in PubChem BioAssay (EPA / NIEHS).
# Activity calls are given as the source filed them. How the source made its calls: active means hit-call score of the fitted dose curve at least 0.9, where 1 is the maximum; inactive means score below 0.9.
# Read-out: X-box binding protein 1 (XBP1), XBP1 (gene 7494)
# Experiment: LTEA_HepaRG_XBP1: Life Technologies and Expression Analysis (LTEA) Assay for X-box binding protein 1 (XBP1) using HepaRG (AID 2283540)
# Details: mRNA level, 48 h; actives raise or lower the signal
# Procedure: LTEA_HepaRG is a cell based, multiplexed-readout assay that uses HepaRG, a human liver cell line, with measurements taken at 48 hours after chemical dosing on a 96-well plate.LTEA_HepaRG_XBP1 is one of 102 assay component(s) measured in the LTEA HepaRG cell culture assay. It is a marker of Diseases associated with XBP1 including Major Affective Disorder 7 and Bipolar Disorder.Data from the assay component LTEA_HepaRG_XBP1 was analyzed into 1 endpoint. This assay endpoint, LTEA_HepaRG_XBP1, was analyzed with bidirectional fitting relative to DMSO as the negative control and baseline of activity. Using a type of inducible reporter, measures of mRNA induction for gain or loss-of-signal activity can be used to understand regulation of transcription factor activity. To generalize the intended target to other relatable targets, this assay endpoint is annotated to the dna binding intended target family, where the subfamily is basic leucine zipper.
# A total of 1060 chemcials from the ToxCast library were tested in eight-point concentration-response experiments. Cell culture and cytotoxicity assays were conducted at Thermo Fisher Scientific's Custom Services facility (Madison, WI). A single lot of human HepaRG cells (Thermo Fisher Scientific, Frederick, MD) was used for the cell culture experiments. 96-well format collagen type I coated plates of human HepaRG cells were prepared using established methods. Briefly, cryopreserved HepaRG cells were thawed, plated at a density of approximately 100,000 cells/well in HepaRG Thaw, Plate, and General Purpose media (HPRG770, Thermo Fisher Scientific), and incubated for 48 hours. 0.5% DMSO was selected as vehicle control to balance the requisite need of DMSO in HepaRG cultures to maintain differentiation (for example, baseline metabolism, proportions of hepatocytes vs. cholangiocytes), while enabling further hepatic receptor pathway activation (for example, PXR and CAR) in response to chemical exposure. 48 hours after plating, the culture medium was replaced with HepaRG Serum-Free Incudtion Media. Cells were exposed to each test chemical in duplicate and maintained in CO2 incubators for another 48 hours. Chemical plates were thawed to room temperature and 200x concentrations of treatment groups were prepared. 8-point conentration-reponse curves were made with the highest exposure at 100 uM, followed by half-log dilutions, all in 0.5% DMSO. Each test plate contained variouse controls, induction positive controls (1mM phenobarbital), cytotoxicity positive controls ([…] aflatoxin B1), vehicle controls (0.5% DMSO), and total lysis controls (0.5% DMSO). Cell morphology images were taken using an Essen IncuCyte FLR automated microscope, with six 96-well plates imaged in about 24 minutes. Images were captured and exported and JPEG files. Spent culture media was transfered to black-well plates for the LDH assay, and remaining media was sorted at -80 C for later use. Cells were treated with RLT buffer and frozen until shipped for gene expression analysis. Total RNA was isolated from the cell suspension in 75 uL of Buffer RLT (Qiagen, Germantown, MD 20874) by Quintiles/Expression Analysis (Durham, NC) using a custom isolation procedure. Total RNA from each plate well was transferred to a preamplification plate. Fluidigm's 96.96 Dynamic ArrayTM (Fluidigm, Amsterdam, the Netherlands) technology was used for gene expression analyses by quantitative reverse transcription polymerase chain reaction (qRT-PCR, performed by Quintiles/Expression Analysis, Durham, NC)89. Standard TaqManTM Assays (Applied Biosystems/ThermoFisher Scientific, Foster City, CA) were used to assess the expression of 93 genes selected based on their selectivity and sensitivity to important hepatic receptors known to be modulated by environmental chemicals; importance in human hepatocyte functionality; and hepatotoxicity. […]
SMILES,outcome,AC50
CCn1nc(C)c2c1C(=O)NCC(c1ccc(O)cc1)=N2,inactive,
Cc1nccn1-c1ccc(Sc2cccc(C3(C(N)=O)CCOCC3)c2)cc1,,7.33 µM (active)
CCCCCCCCN(C)C,inactive,
CCCCCOC(C)=O,inactive,
OCCNCCO,,50 µM (active)
CCCCCCCC1CCC(=O)O1 (stereo not given),inactive,
CC[C@H](C)C(=O)O[C@H]1C[C@H](O)C=C2C=C[C@H](C)[C@H](CC[C@@H](O)C[C@@H](O)CC(=O)O)[C@H]21,inactive,
CCCCCCCC/C=C\CCCCCCCC(=O)OC[C@@H](O)[C@H]1OC[C@H](O)[C@H]1O,inactive,
Nc1ccn([C@@H]2O[C@H](CO)[C@@H](O)[C@@H]2O)c(=O)n1,inactive,
OCCOCCOCCO,inactive,
Cn1c(=O)c2[nH]cnc2n(C)c1=O,inactive,
CCCCOC(=O)c1ccccc1,inactive,
CC(=O)c1ccccc1,inactive,
COCc1nnc(-c2ccc[n+]([O-])c2)n1-c1c(Cl)c(Cl)cc2[nH]c(=O)c(=O)[nH]c12,inactive,
CCN(CC)C(=S)SSC(=S)N(CC)CC,inactive,
CC(C)c1nnc2ccc(-c3ocnc3-c3cc(F)ccc3F)cn12,,39 µM (active)
C[C@@H](Oc1ccc(CNC(=O)c2cccnc2Oc2ccc3c(c2)OCO3)c(F)c1)C(=O)O,inactive,
c1ccc2cc3ccccc3cc2c1,inactive,
OC[C@H]1O[C@@](CO)(O[C@H]2O[C@H](CO)[C@@H](O)[C@H](O)[C@H]2O)[C@@H](O)[C@@H]1O,inactive,
CCCCCCCCCC,inactive,

SMILES,outcome,AC50
Cc1ncc([C@@H](CCCCCCc2ccc3c(n2)NCCC3)CC(=O)O)cn1,inactive,
O=C1CN(N=Cc2ccc([N+](=O)[O-])o2)C(=O)N1,inactive,
CC1(C)C(=O)N(Cl)C(=O)N1Cl,inactive,
COc1cc2c(c(OC)c1OC)-c1ccc(OC)c(=O)cc1[C@@H](NC(C)=O)CC2,,0.218 µM (active)
O=C(O)c1cccc(C[C@@H]2COc3ccc(OCc4nc5cc(F)ccc5s4)cc3[C@@H]2O)c1,inactive,
O=S1(=O)CCCO1,inactive,
OCC(CO)(CO)CO,inactive,
NC(=O)N1c2ccccc2C=Cc2ccccc21,inactive,
O=C(O)c1cccc(C(=O)O)c1,inactive,
O=C(O)[C@H](O)[C@@H](O)C(=O)O,inactive,
O=S(=O)(O)c1ccc(N=Nc2c(O)ccc3cc(S(=O)(=O)O)ccc23)cc1,inactive,
O=C(NO)C1(NS(=O)(=O)c2ccc(Oc3ccc(F)cc3)cc2)CCOCC1,inactive,
CCCOc1ccc(S(=O)(=O)N2CCN(CC)CC2)cc1-c1nc2c(CC)n(Cc3ccccn3)nc2c(=O)[nH]1,inactive,
c1ccc2ncccc2c1,inactive,
c1ccc2c(c1)-c1cccc3c1c-2cc1ccccc13,,12.7 µM (active)
CCCCC(CC)C(=O)OCCOCCOCCOC(=O)C(CC)CCCC (stereo not given),inactive,
CCCCCCCCCCCCCCO,inactive,
CCc1ccc(O)c(C(C)(C)C)c1,inactive,
OC[C@H]1O[C@@H]2O[C@H]3[C@H](O)[C@@H](O)[C@@H](O[C@H]4[C@H](O)[C@@H](O)[C@@H](O[C@H]5[C@H](O)[C@@H](O)[C@@H](O[C@H]6[C@H](O)[C@@H](O)[C@@H](O[C@H]7[C@H](O)[C@@H](O)[C@@H](O[C@H]1[C@H](O)[C@H]2O)O[C@@H]7CO)O[C@@H]6CO)O[C@@H]5CO)O[C@@H]4CO)O[C@@H]3CO,inactive,
CCOC(N)=O,inactive,
